In PubChem BioAssay AID1851 (National Center for Advancing Translational Sciences (NCATS), 2009):
Where “and” joins values, the source holds several entries; their conditions need not be identical. Equal values may be shown once. The campaign covered roughly 16,000 compounds. About 2,600 (16%) were called active. Not shown: some 20% with an inconclusive outcome. Calls follow the shape of the dose curve; as a rule, active = well fitted curve in the direction sought with a large enough effect; inconclusive = small, poorly fitted or top-dose-only effect, or effect the other way; inactive = no such curve, though single readings can be large or run the other way. The list is a sample of the results. The source holds several records for some structures; these can differ, active in one and inactive in another.

biological target: Cytochrome P450 2D6 (Homo sapiens) (UniProt P10635); experiment: Cytochrome panel assay with activity outcomes; conditions: recombinant CYP, pro-luciferin dealkylation, luminescence, p450-cyp2d6; series mostly up to 57.1 µM; activity, negative = inhibition: at the top concentration
% is scaled to controls: 0 for no effect and ±100 for the full control effect.

Cytochrome P450 2D6 (Homo sapiens), sequence (P10635 whole entry, looked up): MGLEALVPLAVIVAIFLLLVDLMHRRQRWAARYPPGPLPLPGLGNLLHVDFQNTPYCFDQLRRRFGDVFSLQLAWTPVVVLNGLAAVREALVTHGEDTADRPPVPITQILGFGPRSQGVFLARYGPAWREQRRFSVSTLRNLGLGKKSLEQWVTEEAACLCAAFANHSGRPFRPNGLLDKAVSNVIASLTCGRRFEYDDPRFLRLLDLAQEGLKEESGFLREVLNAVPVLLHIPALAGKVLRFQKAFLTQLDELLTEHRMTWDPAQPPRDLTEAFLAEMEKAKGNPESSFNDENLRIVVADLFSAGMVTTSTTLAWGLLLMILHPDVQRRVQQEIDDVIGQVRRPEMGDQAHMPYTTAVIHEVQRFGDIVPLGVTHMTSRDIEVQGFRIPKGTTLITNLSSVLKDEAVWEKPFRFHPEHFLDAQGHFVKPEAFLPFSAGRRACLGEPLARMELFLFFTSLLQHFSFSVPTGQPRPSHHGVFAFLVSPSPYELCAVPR

Row | Compound | activity, negative = inhibition | AC50
1 | CC(=O)[C@H]([C@@H](c1ccccc1)N1CCOCC1)N1CCOCC1 | -3.05% [at 11.4 µM] (inactive) | –
2 | NC1=N[C@H](c2ccc(Cl)cc2)N(c2ccc(S(=O)(=O)Nc3ncccn3)cc2)C(N)=N1 | -2.11% [at 11.4 µM] (inactive) | –
3 | Cc1ccc(S(=O)(=O)Oc2ccc(C3C4=C(CCCC4=O)OC4=C3C(=O)CCC4)cc2)cc1 | – | 7.94 µM (active)
4 | Cc1cc(NC(=O)c2ccccc2Cl)no1 | 4.14% (inactive) | –
5 | COc1ccc(C(=O)Oc2cc(/C=N/NS(=O)(=O)c3ccc(C)cc3)ccc2OC)cc1 | – | inactive
6 | O=c1[nH]c(=S)[nH]nc1Cc1ccccc1 | 4.49% (inactive) | –
7 | COc1cc(Br)cc2cc(C(=O)NCC3CCCO3)c(=O)oc12 (configuration not stated) | -18.9% (inactive) | –
8 | CCCCNc1c(C(=O)OCC)c(C)nc2c1cnn2CC | – | inactive and 200 nM (active)
9 | Cc1cnc(CNc2nc(-c3ccc(C(=O)N(C)C)cc3)nc3ccccc23)cn1 | -18.2% (inactive) | –
10 | CCc1c(C(C)O)oc2ccc3c(C)cc(=O)oc3c12 (configuration not stated) | 9.69% (inactive) | –
11 | c1ccc(-c2nc(NCCCn3ccnc3)c3oc4ccccc4c3n2)cc1 | – | 2 µM (active)
12 | N#CCCn1c(=O)c(-c2cccc(C#N)c2)nc2cnc(Oc3ccccc3)nc21 | 5.63% (inactive) | –
13 | COc1ccc(CCNC(=O)Cn2cnc3c2c(=O)n(C)c(=O)n3C)cc1OC | 2.41% (inactive) | –
14 | COC(=O)C/C=C\[C@@H](C)[C@@H]1C=C[C@H](OC(C)=O)[C@H](COC(C)=O)O1 | 13.8% [at 11.4 µM] (inactive) | –
15 | Cc1nnc(NC(=O)c2cccc(NC(=O)C(C)C)c2)s1 | -16.4% (inactive) | –
16 | CC(C)CN1CCCC2(CCN(S(=O)(=O)c3ccccc3)CC2)C1 | -2.15% (inactive) | –
17 | Cc1ccc(C)c(N(CC(=O)NC2CCCC2)C(=O)c2cc3cc4cccc(C)c4nc3s2)c1 | -12.4% (inactive) | –
18 | O=S(=O)(c1ccccc1)N1CN2CN(C1)CN(S(=O)(=O)c1ccccc1)C2 | 2.33% [at 11.4 µM] (inactive) | –
19 | CC(C)[C@H](CO)Nc1nc(Nc2cc(N)cc(Cl)c2)c2ncn(C(C)C)c2n1 | -14.6% (inactive) | –
20 | COc1ccc2c(c1)C(c1ccc([N+](=O)[O-])cc1)=NNC(c1ccco1)=N2 | – | 11.2 µM (active)
21 | CCOC(=O)c1c(O)[nH]c(=O)c(CC)c1C | -17.9% [at 11.4 µM] (inactive) | –
22 | O=S(=O)(NCCCCCCc1ccccc1)c1cccc2c(Cl)cccc12 | 9.69% (inactive) | –
23 | Cc1nc(SCC(=O)Nc2ccc3c(c2)OCCO3)c2oc3ccccc3c2n1 | -8.87% (inactive) | –
24 | Cc1cccc(CNc2ccnc(-c3ccccc3Cl)n2)c1 | – | 15.8 µM (active)
25 | N/C(CC(=O)Nc1cc(C(F)(F)F)ccc1Cl)=N\O | 2.47% [at 11.4 µM] (inactive) | –

Row | Compound | activity, negative = inhibition | AC50
26 | COc1cccc(-c2nc(NCCNC(C)=O)c3ccccc3n2)c1 | – | 3.98 µM (active)
27 | CC(C)(C)n1nc(-c2ccc(Cl)cc2)c2c(N)ncnc21 | 5.37% (inactive) | –
28 | O=S(=O)(c1ccccc1)c1cnn2c(C(F)(F)F)cc(-c3ccccc3)nc12 | -7.85% (inactive) | –
29 | COc1cc(C2SCCCCCCCCCCSC(c3ccc(O)c(OC)c3)SCCCCCCCCCCS2)ccc1O (configuration not stated) | 6.94% [at 11.4 µM] (inactive) | –
30 | COc1ccc(OC[C@@H](CO)OC)cc1 | -7.62% [at 11.4 µM] (inactive) | –
31 | CN1CCN(c2ncc3nc(-c4cccs4)c(=O)n(CCc4ccccc4)c3n2)CC1 | -7.46% (inactive) | –
32 | COc1ccc(C(C(=O)NC2CCCCC2)N(C(=O)c2sc(C)nc2C)c2ccc(OC)cc2)cc1 (configuration not stated) | -11.5% (inactive) | –
33 | Cc1ccc(S(=O)(=O)O/N=C2/CCCc3occc32)cc1 | -14.7% (inactive) | –
34 | CN(C)C(=O)c1ccc(-c2cc(NCc3cccnc3)ncn2)cc1 | -7.64% (inactive) | –
35 | Cc1ccc(NS(=O)(=O)c2ccc(OCC(=O)Nc3cccc([N+](=O)[O-])c3)c(C)c2)cc1 | -97.9% (inactive) | –
36 | C[C@@H]1Oc2ccc(C(=O)C[C@@H](C(=O)O)c3ccc4c(c3)OCO4)cc2O1 | -15.2% [at 11.4 µM] (inactive) | –
37 | CN(C)c1ccnc(-c2cccc(NS(C)(=O)=O)c2)n1 | -4.86% (inactive) | –
38 | C1CCN(CC[C@@H]2CCCCN2)CC1 | -9.75% [at 11.4 µM] (inactive) | –
39 | COC(=O)C/C=C\[C@H](C)[C@@H](OC)c1ccccc1Br | 12.6% [at 11.4 µM] (inactive) | –
40 | CCCCN1CCC(COC(=O)c2cc(Cl)c(N)c3c2OCCO3)CC1 | – | 1.26 µM (active)
41 | O=C(O)c1ccccc1-c1ccccc1C(=O)Nc1ccccc1 | 20% (inactive) | –
42 | Cc1cn2c(-c3ccncc3)nnc2s1 | -15.7% (inactive) | –
43 | CC(=O)c1cc2ccccc2oc1=O | -7.3% [at 25.6 µM] (inactive) | –
44 | CCOC(=O)c1cc2sc(C)cc2n1CC(=O)N1CCN(C(=O)c2ccco2)CC1 | -14.6% (inactive) | –
45 | CCCc1ccc(-c2cc(C(=O)NN3CCOCC3)c3ccccc3n2)cc1 | -8.77% (inactive) | –
46 | N#Cc1ccc(-c2ccc(F)cc2)nc1Oc1ccc(Cl)c(Cl)c1 | 1.51% (inactive) | –
47 | Nc1nc(-c2cccs2)cs1 | -26.4% (inactive) | –
48 | COc1ccccc1N1CCN(CCCCNC(=O)c2ccc(-c3ccc(C(C)=O)cc3)cc2)CC1 | -10.8% (inactive) | –
49 | O=C(NCc1cn(-c2ccccc2)nc1-c1ccccc1)c1cc([N+](=O)[O-])cc([N+](=O)[O-])c1 | -2.14% (inactive) | –
50 | Clc1ccc(CSC2=NCCN2)cc1Cl | – | 3.16 µM (active)

Row | Compound | activity, negative = inhibition | AC50
51 | CCOc1cc(/C=C2\CCC/C(=C\c3cc(Cl)c(O)c(OCC)c3)C2=O)cc(Cl)c1O | -20.4% (inactive) | –
52 | CCc1ccc(CSc2nccn2-c2ccccc2)cc1 | – | 17.8 µM (active)
53 | CCCNC(=O)CC(NS(=O)(=O)c1ccc(Cl)cc1)c1ccco1 (configuration not stated) | – | 1.41 µM (active)
54 | COCCn1c(=O)c(CCc2ccccc2)nc2cnc(Oc3cccc(Cl)c3)nc21 | -6.18% (inactive) | –
55 | Cc1ccc(-c2csc(N/N=C/c3ccco3)n2)cc1 | -14.3% (inactive) | –
56 | O=C(Cn1cccc1C(=O)c1ccccc1)NCc1cccs1 | – | 5.01 µM (active)
57 | OC(CCN1CCCCC1)(c1ccccc1)c1ccccc1 | – | 5.01 µM (active)
58 | COc1ccc(-c2csc3c2[N+]2=CCC=C2C3=O)cc1 | – | 3.16 µM (active)
59 | Cc1ccccc1CN1C2=NCCN2C(=O)C2=C1CCN(Cc1ccccc1)C2 | -16.1% [at 11.4 µM] (inactive) | –
60 | COc1cccc2c1OC[C@@H](CO)[C@H]2N(C)C(=O)Nc1ccc(Cl)cc1Cl | – | 3.55 µM (active)
61 | Cc1nc2ccccc2nc1-c1ccc(N=[N+]([O-])c2ccc(-c3nc4ccccc4nc3C)cc2)cc1 | -15.4% [at 11.4 µM] (inactive) | –
62 | COc1ccc2c(c1)Cc1sc(NC(=O)c3ccco3)nc1-2 | -9.14% (inactive) | –
63 | Cc1ccc(NC(=O)C2C3CCCC2C3c2ccccc2)cc1C (configuration not stated) | 12.5% (inactive) | –
64 | Cc1ccccc1NC(=O)c1cccc2nc3ccccc3nc12 | -15.8% (inactive) | –
65 | N#Cc1cc(N)ccc1Sc1ccc(Cl)cc1 | – | 22.4 µM (active)
66 | CCOc1ccc(OCC)c(-c2c(=O)n(OCc3ccccc3C(=O)OC)c3ccccc3[n+]2[O-])c1 | 15.3% (inactive) | –
67 | O=c1/c(=C\c2ccc(O)cc2)sc2n1C(c1ccccc1)C(c1ccccc1)=NN=2 (configuration not stated) | 2.11% (inactive) | –
68 | CC1(C)OC(=O)N(Cc2ccco2)C1(C)O (configuration not stated) | 0.289% (inactive) | –
69 | Brc1[nH]nc2ccccc12 | -8.31% (inactive) | –
70 | N=c1ccn2c(n1)O[C@@H]1[C@@H](O)[C@H](CO)O[C@H]12 | 0.0096% (inactive) | –
71 | CNc1cc(-c2ccccc2C(F)(F)F)ncn1 | -2.24% (inactive) | –
72 | Cc1cc(C(C)(C)C)cc(CNC2CCCCC2)c1O | – | 0.501 µM (active)
73 | O=C(c1cccc(F)c1)N1CCC2(CCN(Cc3cc(C(F)(F)F)cc(C(F)(F)F)c3)CC2)CC1 | 0.176% (inactive) | –
74 | O=C(NC1CCCCC1)C1CC=CCC1C(=O)OCC(Cl)=C(Cl)Cl (configuration not stated) | -29.9% (inactive) | –
75 | O=C1S/C(=C/c2ccc(N3CCOCC3)o2)C(=O)N1Cc1ccc(F)cc1 | -5.57% (inactive) | –

Row | Compound | activity, negative = inhibition | AC50
76 | Nc1nc(-c2ccccc2)c(-c2ccccc2)c(-c2nc(N)nc(-c3ccccc3)c2-c2ccccc2)n1 | -0.539% [at 11.4 µM] (inactive) | –
77 | CCN1C(=O)[C@H]2[C@H]3[C@H](O)[C@H](O)C/C(=N/O[C@@H](C)c4cn([C@H](CO)Cc5ccccc5)nn4)[C@@H]3CC[C@@H]2C1=O | 6.53% [at 11.4 µM] (inactive) and -9.99% [at 11.4 µM] (inactive) | –
78 | O=S1(=O)C=C(Oc2ccc3ccccc3c2)c2ccccc21 | -3.65% (inactive) | –
79 | CCOc1ccc(C(=O)Cc2cc(OC)c(OC)cc2[N+](=O)[O-])cc1 | 6.77% (inactive) | –
80 | Cc1ccc(C(=O)NC(=S)Nc2cccc3nsnc23)cc1 | 28.9% (inactive) | –
81 | CN1CCN(c2ncc3nc(-c4cc(F)cc(F)c4)c(=O)n(CCC#N)c3n2)CC1 | 17.6% (inactive) | –
82 | CCn1c(CCCc2nc3c([nH]2)c(=O)n(C)c(=O)n3C)nc2c1c(=O)n(C)c(=O)n2C | 8.15% [at 11.4 µM] (inactive) | –
83 | CCOC(=O)c1ccc(Cl)c(NC(=O)c2ccc(-c3ccccc3)cc2)c1 | -9.32% (inactive) | –
84 | CC1CCN(CC(=O)Nc2cccc([N+](=O)[O-])c2)CC1 | – | 5.62 µM (active)
85 | Cc1noc(C)c1C(=O)N1CCC2(CCCN(C(=O)Nc3cccc(F)c3)C2)CC1 | -6.3% (inactive) | –
86 | COc1ccc(CCNC(=O)c2ccccc2NC(=O)c2ccco2)cc1OC | -17.1% (inactive) | –
87 | COc1ccc(Oc2ncc3nc(-c4cccs4)c(=O)n(-c4ccccc4)c3n2)cc1 | 0.931% (inactive) | –
88 | CS(=O)(=O)Nc1cccc(-c2ccc3ncnc(NC4CC4)c3c2)c1 | -5.59% (inactive) | –
89 | CCc1c(O)nc(SCC(=O)NC(C)(C)C)n(-c2ccccc2)c1=O | -8.15% (inactive) | –
90 | Cc1ccc(S(=O)(=O)NCC2CCC(C(=O)O)CC2)cc1 (configuration not stated) | 17.3% (inactive) | –
91 | COC1(OC)N=C(NC(=O)Nc2ccccc2)C2(C#N)C(c3ccccc3)C12C#N (configuration not stated) | 0.403% (inactive) | –
92 | Cc1nn(Cc2ccc(Cl)cc2)c(C)c1NC(=O)CSc1nc2c(c(C(F)(F)F)n1)CCc1ccccc1-2 | -21.3% (inactive) | –
93 | O=C(Nc1nnc(COc2ccc(Cl)cc2)s1)c1ccc([N+](=O)[O-])cc1 | 11.5% (inactive) | –
94 | COc1ccc(C[N+](C)(C)N)cc1OC | 0.726% [at 11.4 µM] (inactive) | –
95 | COc1cc(C(=O)NC(=S)Nc2ccc(Cl)c(C(=O)O)c2)cc(OC)c1OC | 1.96% (inactive) | –
96 | CCCN(CCC)CCCNC(=O)c1cc2cc3ccc(OC)cc3nc2o1 | -16.6% (inactive) | –
97 | Cc1ccc(S(=O)(=O)N=Nc2c(O)[nH]c3cc(O)c(C(=O)O)cc23)cc1 | 6.63% [at 11.4 µM] (inactive) | –
